The structures appear in SMILES notation. Screen size: about 5,600 compounds; about 4,400 (79%) were called active. Cut-off read from the data, not from the text of the source: active = inhibition above about 27%; inactive = the rest. So high a share suggests a set chosen from earlier hits. Not all results are given here.

The target in the assay is Fructose-bisphosphate aldolase (Mycobacterium tuberculosis (strain ATCC 25618 / H37Rv)) (UniProt P9WQA3). Briefly: M. tuberculosis aldolase blockers, biochemical, fluorescence, strain H37Rv, confirmation (AID 651616).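 Note: 0% = vehicle wells and 100% = reference inhibitor wells.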 The settings on record: purified M. tuberculosis FBA, fluorescence read-out, at 1 µM, active compounds read high.
Fructose-bisphosphate aldolase (Mycobacterium tuberculosis (strain ATCC 25618 / H37Rv)), sequence (P9WQA3 whole entry, looked up): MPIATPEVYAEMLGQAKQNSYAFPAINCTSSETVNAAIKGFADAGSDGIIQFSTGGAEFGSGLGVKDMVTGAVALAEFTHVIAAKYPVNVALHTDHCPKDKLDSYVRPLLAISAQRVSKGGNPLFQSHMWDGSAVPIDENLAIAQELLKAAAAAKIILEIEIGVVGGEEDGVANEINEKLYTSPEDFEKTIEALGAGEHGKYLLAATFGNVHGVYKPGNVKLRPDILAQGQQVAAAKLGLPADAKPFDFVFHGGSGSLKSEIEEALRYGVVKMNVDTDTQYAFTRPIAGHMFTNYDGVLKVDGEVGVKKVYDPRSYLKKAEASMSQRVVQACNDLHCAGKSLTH
As to `CCOC(=O)N1CCC(NC(=O)c2cnn3ccccc23)CC1`, the inhibition is 42.5% (active).
The result for `CC(C)(C)C(=O)Nc1cccc(-c2ccc[nH]2)n1` reads 76.9% (active); that for `Cc1ccc(-c2nc3ccccc3[nH]c2=O)cc1`, 74.3% (active); that for `O=C(NCCCN1CCOCC1)c1cnn2c(-c3ccccc3)cc(-c3ccccc3)nc12`, 96.2% (active).
As for `CN1c2ccc(C=O)c3c(C=O)ccc(c23)N(C)C1(C)C`, the inhibition is 21.7% (inactive).
Under `CCOC(=O)CSc1nc2c(c(=O)n(Cc3ccccc3Cl)c(=O)n2C)n1C` stands 48.6% (active); under `CCOc1c2ccc(C(=O)NC3CCCc4ccccc43)cc2nn1CC` (configuration not stated), 21.6% (inactive).
Under `Cc1cnc(C(=O)OCC(=O)N2CCc3ccccc32)cn1` stands 108% (active); under `CCOC(=O)COc1nc(C)cc(C(F)(F)F)c1C#N`, 39.2% (active).
Under `Oc1ccc(Br)cc1C=Nc1ccc2[nH]ncc2c1` stands 79.1% (active); under `CCCCOc1ccc(-c2nnc(-c3ccco3)o2)cc1`, 174% (active).
`CC[C@@H](C)[C@H](NC(=O)CCc1c(C)c2cc3c4c(oc3c(C)c2oc1=O)CCCC4)C(=O)O`: the inhibition is 88.9% (active).
Under `CCCc1cc(=O)n2[nH]c(C)c(-c3ccc(Cl)cc3)c2n1` stands 123% (active).
The result for `Cc1cc(C)cc(NC(=O)CSc2ccccc2)c1` reads 86.7% (active); that for `Cc1nc(NCCN)c(C#N)c2c1COC(C)(C)C2`, 88.6% (active).
Turning to `CCOc1ccccc1C1CC(c2ccccc2)Nc2nc(N)nn21` (configuration not stated), the inhibition was 185% (active).
For the compound `CC1(C(=O)NCc2ccco2)Cc2c(-c3ccc4c(c3)OCO4)ccnc2O1` (configuration not stated), the inhibition was 7.76% (inactive).
Under `COc1cccc2sc3cc(NCC[C@@H]4CCCN4C)ccc3c(=O)c12` stands 77.9% (active); under `COc1ccc(C2CC(c3cccs3)=NN2c2ccccc2)cc1` (configuration not stated), 38.9% (active); under `CCOC(=O)c1c(-c2ccccc2)oc2ccc(OCC(N)=O)cc12`, 148% (active).
The result for `Cc1ccc(Cn2c(C)nc3c(c2=O)c2nc4ccccc4nc2n3Cc2ccco2)cc1` reads 55% (active); that for `COc1cc2nc(N3CCN(C(=O)[C@@H]4CCCO4)CC3)nc(N)c2cc1OC`, 109% (active).
As for `CCOc1ccc2nc(Nc3nc4ccc(NC(C)=O)cc4s3)sc2c1`, the inhibition was 19% (inactive).
The result for `COc1ccc(-c2oc3ncnc(NCCCO)c3c2-c2ccc(OC)cc2)cc1` reads 51.9% (active); that for `CCOc1c2ccc(C(=O)NCc3ccc4c(c3)OCO4)cc2nn1C`, 107% (active).
For `COc1ccc2c3c(c(=O)oc2c1OCC(=O)C(C)(C)C)CCCC3`, the inhibition is 60.2% (active).
As for `O=C(c1cc(-c2ccc(Cl)s2)nc2ccccc12)N1CCOCC1`, the inhibition was 111% (active).
Regarding `CCc1c(C)nc2cc(-c3cccs3)[nH]n2c1=O`, the inhibition is 26.8% (inactive).
The result for `CC(Nc1nc(N2CCOCC2)nc2ccccc12)c1ccccc1` (configuration not stated) reads 56.5% (active).
For the compound `CCc1cc(=O)oc2cc(C)cc(OCC(=O)N3CCC[C@@H]3C(=O)O)c12`, the inhibition was 83.3% (active).
Consider `Cc1ccc(S(=O)(=O)N2C[C@@H](C)[C@]3(C2)[C@H](O)[C@H](OC(=O)NCc2ccccc2)C[C@H]2C(=O)N(c4ccccc4)C(=O)[C@H]23)cc1`, for which the inhibition was 9.3% (inactive).
Under `COc1ccc(C2NC(=O)c3ccccc3N2)cc1` (configuration not stated) stands 146% (active); under `Cc1c(CCC(=O)O)c(=O)oc2cc(OCc3ccc(Br)cc3)ccc12`, 4.1% (inactive); under `Cc1ccc2nc(-c3ccco3)c(Cc3cccc(Cl)c3)n2c1`, 94.1% (active).
`COCCCn1c(C(=O)NC2CCCCC2)cc2c(=O)n3cccc(C)c3nc21`: the inhibition is 66.3% (active).
The result for `O=C(NCCN1CCOCC1)c1ccc2c(c1)N(Cc1ccc(Cl)cc1)CCS2` reads 56.6% (active); that for `O=C1C(=O)N(c2ccccc2)C(c2ccccc2)C1c1ccccc1` (configuration not stated), 13.8% (inactive).
The result for `CCOc1ccc2nc(NCCNS(=O)(=O)c3ccccc3)c(C#N)cc2c1` reads 19.6% (inactive).
The result for `Cc1nn(C)c(Oc2ccccc2)c1CCNS(=O)(=O)c1ccc(F)cc1` reads 157% (active).
Regarding `c1cc(-c2ccc3[nH]ccc3c2)n2ccnc2c1`, the inhibition was 79.6% (active).
The result for `COC(=O)c1noc(C)c1-c1ccnn1C(=O)c1ccc(Cl)cc1` reads 57.6% (active); that for `CN(C)c1ccc(/C=N/NC(=O)C(O)c2ccc(Br)cc2)cc1` (configuration not stated), 72.9% (active).
Under `Cc1nn(-c2ccccc2)nc1C(=O)OCC(=O)N1CCCCC1C` (configuration not stated) stands -2.48% (inactive).
Take `COc1ccc2oc(=O)c(C(=O)N3CCCC3)cc2c1`: the inhibition was 113% (active).
Consider `C=CCn1c(N)c(C(=O)OCC(C)C)c2nc3ccccc3nc21`, for which the inhibition is 73.3% (active).
Under `OC[C@@H]1CN(Cc2cccs2)C[C@H](n2cnc3c(Nc4ccccc4)ncnc32)O1` stands 90.6% (active); under `O=C(Nc1ccc(-c2nnc(-c3ccccc3)o2)cc1)C1CCCO1` (configuration not stated), 1.4% (inactive).

The inhibition is the relative decrease from the control value, in per cent.

The values are drawn from PubChem BioAssay AID651616 (The Scripps Research Institute Molecular Screening Center, 2012).
